Test results: PubChem BioAssay AID743343 (Broad Institute, 2014)
Entries with a potency or affinity are not part of this list.

Each compound was assayed on Drosophila melanogaster bursicon receptor LGR2 (rickets) (assay: blockers of bursicon-stimulated LGR2 cAMP reporter – cell-based, HEK293, CRE-luciferase reporter, cherry pick, set 2, dose response (AID 743343)). Details: bursicon-induced cAMP antagonist; series mostly up to 35 µM; activity change, negative = inhibition: at the top concentration; call rule not given here.

Activity change, negative = inhibition, inactive:
N#C[C@H]1[C@@H](c2ccc(C3=CCCCC3)cc2)[C@H](CO)N1C(=O)c1ccccn1 18.3%, COc1ccc(CCNC(=O)C2CCN(S(=O)(=O)c3ccc(Cl)cc3)CC2)cc1OC 38.9%, Cn1cnc(S(=O)(=O)N2C[C@@H](O)COC[C@H]3O[C@H](CC(=O)NC4CCCC4)CC[C@@H]32)c1 -0.782%, O=C(Nc1cc(S(=O)(=O)Nc2ccccc2Cl)ccc1O)c1ccc(F)cc1F 17.9%, O=C(NCc1ccc(F)cc1)c1cc(C2CCCCN2S(=O)(=O)c2cccs2)on1 (centres undefined) 3.39%, Cc1ccc2nc(-c3ccc(NC(=O)c4cccnc4)cc3)oc2c1 -42%, Cc1ccc(S(=O)(=O)N2[C@@H](CO)CO[C@H]2CC(=O)OCc2ccccc2)cc1 -1.23%, C[C@H](CO)N1C[C@H](C)[C@@H](CN(C)S(=O)(=O)c2cccs2)Oc2c(cccc2N(C)C)C1=O -16.6%, CO[C@H]1CN(C)C(=O)c2ccc(NC(=O)c3ccc(-c4ccccc4)cc3)cc2OC[C@@H](C)NC[C@@H]1C 12.9%, OC[C@H]1[C@@H](c2ccc(-c3ccc(F)cc3)cc2)[C@@H]2CN(Cc3ccccn3)CCCCN12 -3.26%, CC1(c2ccccc2Cl)NC(=O)N(CC(=O)N2CCc3ccccc32)C1=O (centres undefined) 27.4%, CCOc1cccc2sc(Nc3nc4ccc(NC(C)=O)cc4s3)nc12 12.2%, C[C@@H]1CN([C@H](C)CO)C(=O)Cc2cc(NC(=O)CCC(F)(F)F)ccc2O[C@@H]1CN(C)CC1CCCCC1 0.312%, CCOC(=O)C(C)N1c2cccc3cccc(c23)S1(=O)=O (centres undefined) 10.1%
